Among the test systems are DU-145 prostate; K-562 leukemia; MALME-3M melanoma; MDA-MB-231 breast; RXF 393 renal; SF-268 CNS; SF-295 CNS; SF-539 CNS; UACC-257 melanoma; M14 melanoma; HCT-15 colon; HT29 colon; SNB-75 CNS; SNB-19 CNS; U251 CNS; PC-3 prostate; SK-MEL-5 melanoma; UACC-62 melanoma; LOX IMVI melanoma; SK-MEL-28 melanoma.
What all share (test): NCI-60 one-dose screen, 48 h (100 = growth as untreated, 0 = no growth, -100 = all killed)
Settings in all cases: 10 µM unless noted

The panel holds about 83,000 compounds, 20% with a hit somewhere; the sample as a whole holds those more often.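 How to read the values: 0–100, growth inhibition (40 = 60% inhibited); 0, no net growth; -100 to 0, cell death (-40 = 40% of starting cells died; -100 = all dead).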 Values without a mark were called inactive. Activity calls are given as the source filed them. Rule for the calls: active = growth percent below 10; inactive = the rest.

`COc1ccc2nc3ccccc3c(NCc3ccc(C)cc3)c2c1`: the growth in the assay on DU-145 prostate is 21.6%; with K-562 leukemia, 2.71% (active); in the assay on MALME-3M melanoma, 22.1%; in the assay with MDA-MB-231 breast, 33.6%; with RXF 393 renal, 6.17% (active); in the assay on SF-268 CNS, 48.4%. The growth was 23.6% in the assay with SF-295 CNS; 10.7% in the assay on SF-539 CNS; -7.97% (active) with UACC-257 melanoma; 28.7% in the assay with M14 melanoma; 11.4% with HCT-15 colon; 1.23% (active) with HT29 colon. The growth with SNB-75 CNS is 46.6%; with SNB-19 CNS it was 29.2%; in the assay with U251 CNS it was 15.3%; in the assay with PC-3 prostate, 11.4%; with SK-MEL-5 melanoma, 34.4%; in the assay with UACC-62 melanoma, 55.7%. Further, the growth in the assay on LOX IMVI melanoma is -6.01% (active); in the assay on SK-MEL-28 melanoma, 66.4%.

With `NC(=S)N1N=C(c2ccc(Cl)cc2)CC1c1cc2ccccc2[nH]c1=O` (stereo not given), the growth with DU-145 prostate was 118%; in the assay on K-562 leukemia, 112%; in the assay with MALME-3M melanoma it was 93.8%; in the assay on MDA-MB-231 breast it was 109%; in the assay with RXF 393 renal, 123%; with SF-268 CNS, 112%. In addition, the growth is 108% in the assay on SF-295 CNS; 106% in the assay with SF-539 CNS; 111% with UACC-257 melanoma; 111% in the assay on M14 melanoma; 104% in the assay with HCT-15 colon; 95.3% in the assay with HT29 colon. Moreover, the growth in the assay with SNB-75 CNS was 106%; in the assay on SNB-19 CNS it was 101%; in the assay with U251 CNS, 107%; with PC-3 prostate, 87.5%; in the assay with SK-MEL-5 melanoma, 107%; in the assay with UACC-62 melanoma, 97.7%. For the same compound, the values for the growth in the assay on LOX IMVI melanoma and with SK-MEL-28 melanoma were 105% and 115%, respectively.

As for `O=C(NCCN1CCCCC1)n1cc(-c2ccncc2)c(-c2ccc(Cl)c(O)c2)n1`, the growth with DU-145 prostate was 105%; with K-562 leukemia, 89.5%; in the assay on MALME-3M melanoma, -1.57% (active); with MDA-MB-231 breast it was 74.5%; with RXF 393 renal, 68%; with SF-268 CNS, 89.8%. In addition, the growth with SF-295 CNS is 120%; in the assay with SF-539 CNS, 91.3%; with UACC-257 melanoma, 58.9%; in the assay on M14 melanoma, 27.5%; in the assay with HCT-15 colon it was 86.6%; in the assay on HT29 colon, 95.5%. Also, the growth was 78.9% in the assay on SNB-75 CNS; 101% with SNB-19 CNS; 98.5% with U251 CNS; 84.6% with PC-3 prostate; 73.2% in the assay with SK-MEL-5 melanoma; 37.9% with UACC-62 melanoma. The growth in the assay with LOX IMVI melanoma is 64.7%; with SK-MEL-28 melanoma it was 37.5%.

For the compound `COCc1nc(NS(=O)(=O)c2ccc(N)cc2)nc(C)c1Br`, the growth is 116% with DU-145 prostate; 98% in the assay with K-562 leukemia; 94.6% in the assay with MALME-3M melanoma; 106% in the assay on MDA-MB-231 breast; 101% with RXF 393 renal; 109% in the assay with SF-268 CNS. Moreover, the growth in the assay with SF-295 CNS is 93.6%; in the assay with SF-539 CNS, 100%; in the assay with UACC-257 melanoma, 104%; in the assay on M14 melanoma, 101%; in the assay with HCT-15 colon, 97.7%; in the assay with HT29 colon, 88.6%. Moreover, the growth in the assay on SNB-75 CNS is 89.4%; in the assay on SNB-19 CNS it was 108%; in the assay with U251 CNS, 103%; in the assay on PC-3 prostate, 101%; in the assay with SK-MEL-5 melanoma, 102%; with UACC-62 melanoma, 101%. Moreover, the growth was 94.1% in the assay with LOX IMVI melanoma and 105% in the assay on SK-MEL-28 melanoma.

On to `COc1cc2ncnc(Nc3ccc(S(=O)(=O)Nc4cc(C)on4)cc3)c2cc1OCCCN1CCN(c2ccc([N+](=O)[O-])cc2)CC1`, for which the growth was 112% with DU-145 prostate; 120% in the assay with K-562 leukemia; 104% with MALME-3M melanoma; 97.9% in the assay with MDA-MB-231 breast; 115% in the assay on RXF 393 renal; 102% in the assay with SF-268 CNS. The growth in the assay with SF-295 CNS was 109%; in the assay on SF-539 CNS, 102%; with UACC-257 melanoma it was 107%; in the assay on M14 melanoma, 98.4%; in the assay with HCT-15 colon, 105%; with HT29 colon it was 107%. Moreover, the growth in the assay with SNB-75 CNS is 91.9%; in the assay with SNB-19 CNS, 100%; in the assay with U251 CNS it was 97.1%; in the assay with PC-3 prostate, 104%; in the assay on SK-MEL-5 melanoma, 111%; with UACC-62 melanoma, 94.4%. Further, the growth in the assay with LOX IMVI melanoma is 96.1%; in the assay on SK-MEL-28 melanoma it was 112%.

In the case of `O=C(CSc1nnc(Cc2ccccc2Nc2c(Cl)cccc2Cl)n1-c1ccccc1)N1N=C(c2ccc3ccccc3c2)CC1c1ccc(Cl)cc1` (stereo not given), the growth with DU-145 prostate is 94.3%; with K-562 leukemia, 101%; in the assay with MALME-3M melanoma it was 95.4%; in the assay with MDA-MB-231 breast it was 104%; in the assay with RXF 393 renal it was 124%; in the assay with SF-268 CNS, 89.1%. Moreover, the growth in the assay on SF-295 CNS was 100%; in the assay with SF-539 CNS, 106%; in the assay with UACC-257 melanoma, 117%; with M14 melanoma, 98.4%; with HCT-15 colon, 98.9%; in the assay on HT29 colon it was 86.2%. The growth is 81% with SNB-75 CNS; 95.1% in the assay on SNB-19 CNS; 98.3% with U251 CNS; 87.1% in the assay with PC-3 prostate; 104% in the assay with SK-MEL-5 melanoma; 87.6% in the assay on UACC-62 melanoma. The growth in the assay on LOX IMVI melanoma was 94%; in the assay on SK-MEL-28 melanoma it was 112%.

As to `O=C(c1ccccc1)C(CCc1ccccn1)CCc1ccccn1`, the growth was 101% in the assay on DU-145 prostate; 96.2% in the assay on K-562 leukemia; 82.4% with MALME-3M melanoma; 99.5% in the assay with MDA-MB-231 breast; 120% with RXF 393 renal; 101% in the assay with SF-268 CNS. Moreover, the growth in the assay with SF-295 CNS was 110%; in the assay on SF-539 CNS, 103%; in the assay on UACC-257 melanoma, 109%; in the assay on M14 melanoma, 93.7%; in the assay on HCT-15 colon it was 96.6%; in the assay with HT29 colon, 96.7%. Moreover, the growth is 106% in the assay with SNB-75 CNS; 94.1% in the assay with SNB-19 CNS; 101% in the assay on U251 CNS; 86.8% with PC-3 prostate; 100% with SK-MEL-5 melanoma; 86.1% in the assay with UACC-62 melanoma. The growth is 95.8% in the assay with LOX IMVI melanoma and 106% in the assay with SK-MEL-28 melanoma.

Consider `Cc1c(C(N)=O)sc2ncn(CC(=O)NN=C3CCCCC3)c(=O)c12`, for which the growth in the assay on DU-145 prostate was 111%; in the assay on K-562 leukemia it was 103%; in the assay on MALME-3M melanoma, 136%; in the assay with MDA-MB-231 breast, 103%; with RXF 393 renal, 83.5%; in the assay with SF-268 CNS, 108%. Besides, the growth in the assay with SF-295 CNS was 98.6%; in the assay with SF-539 CNS, 105%; in the assay with UACC-257 melanoma it was 165%; in the assay on M14 melanoma, 105%; in the assay on HCT-15 colon, 109%; in the assay on HT29 colon, 90.5%. The growth was 102% in the assay with SNB-75 CNS; 104% in the assay on SNB-19 CNS; 99.5% in the assay on U251 CNS; 122% in the assay with PC-3 prostate; 106% in the assay on SK-MEL-5 melanoma; 99.9% with UACC-62 melanoma. Also, the growth was 103% in the assay on LOX IMVI melanoma and 118% in the assay on SK-MEL-28 melanoma.

The values are drawn from PubChem BioAssay (NCI).
